# According to PubChem BioAssay (NCATS):
# “And” between values parts separate entries of the source, which are not always exact repeats. Equal values may be shown once. Inconclusive results are not listed. Entries that show only a call come without a potency. The source made the active and inactive calls. Unless noted, calls follow the shape of the dose curve; as a rule, active = well fitted inhibition curve with a large enough effect; inconclusive = small, poorly fitted or top-dose-only effect; inactive = flat fitted curve, though single readings scatter.
# What was measured:
# [1] = qHTS Assay for Lipid Storage Modulators (AID 1519; calls by dose curve); conditions: Drosophila S3 cells, BODIPY lipid droplet/cell ratio, laser cytometry, cells loaded with oleic acid
# Outline: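 Cells seeded at 5,000 per well were treated with compounds over a concentration series and loaded with oleic acid (400 uM, as added). Lipid droplet fluorescence (488 nm excitation, 500-530 nm channel) was read by laser-scanning cytometry and normalized to 20 uM Triacsin C.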
# [2] = target: Ubiquitin carboxyl-terminal hydrolase 1 (Homo sapiens) (UniProt O94782); experiment: Inhibitors of USP1/UAF1: Pilot qHTS (AID 504865); conditions: purified USP1/UAF1, Ub-rhodamine cleavage fluorescence; series mostly up to 54.9 µM;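 also: rhodamine fluorescence freed from ubiquitin-rhodamine substrate followed over time; top concentration of the series differs between compounds; nearly all actives have a fitted effect of over 35% in size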
# Outline: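 Enzyme-free wells gave the negative control, while test wells held 1nM USP1/UAF1 preincubated with compound for 15 min at room temperature. Ub-Rho at 150nM final started the reaction, and fluorescence at 480/540 nm was recorded kinetically.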
# [3] = AP1 Signaling Pathway (AID 357; active = well fitted curve in either direction with a large enough effect, not every such curve was filed as active;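 also: ME-180 reporter cells stimulated with EGF at its EC50 level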); conditions: ME-180 AP-1-bla reporter, EGF-induced, beta-lactamase ratio, 5 h; at 7.69 µM (top of the series) unless noted
# Outline: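 Cells are seeded overnight, exposed to compound titrations and an EC50 level of EGF for 5 hours at 37 °C, then loaded with CCF4 dye for 2.5 hours. Beta-lactamase activity under the AP-1 element is read as a blue/green ratio.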
# [4] = target: Cytochrome P450 1A2 (Homo sapiens) (UniProt P05177); experiment: p450-cyp1a2 (AID 410; calls by dose curve); conditions: recombinant CYP1A2, luciferin-ME demethylation, luminescence; series mostly up to 57 µM
# Outline: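 O-Demethylation of luciferin 6' methyl ether by human CYP1A2 is monitored as luciferase luminescence. Substrate sits at Km (100uM); enzyme is 20nM. Values are scaled to 57 uM furafylline as maximal inhibition.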
# [5] = NFAT Signaling Pathway (AID 444; active = well fitted curve in either direction with a large enough effect, not every such curve was filed as active;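 also: carbachol stimulus at about its EC50 of 1 µM final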); conditions: Jurkat NFAT-bla M1, carbachol, beta-lactamase ratio, 5 h; at 7.69 µM (top of the series) unless noted
# Outline: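 Read-out: CCF4 FRET ratio (460 nm/530 nm) after 1 h RT dye loading, used for %activity and AC50 from titration series. Cells: Jurkat NFAT-β-lactamase/M1 line, treated with compound plus 1 uM carbachol for 5 h, 37 °C.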
# [6] = Stat Signaling Pathway (AID 446; active = well fitted curve in either direction with a large enough effect, not every such curve was filed as active;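 also: ME-180 cervical cancer cells given 40 pM IL-6 alongside compound; SIE-controlled beta-lactamase reporter measured as 460/530 nm FRET emission ratio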); conditions: ME-180 (cervical carcinoma) SIE beta-lactamase reporter, IL-6 stimulated, 5 h; at 7.69 µM (top of the series) unless noted
# Outline: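 Compound effects on IL-6-induced STAT reporter activity were measured in ME-180 cells. After overnight culture, cells were co-treated with 40 pM IL-6 for 5 hrs before beta-lactamase substrate loading at room temperature.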
# [7] = target: Glucocorticoid receptor (Homo sapiens) (UniProt P04150); experiment: GR-GFP Redistribution (AID 450;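 active = compounds whose dose series gives a full or clear partial fitted curve of increased nuclear translocation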; also: potency is read from the fitted curve at half-maximal effect); conditions: U2OS GR-GFP nuclear translocation, laser cytometry, 2 h
# [8] = target: Glucocorticoid receptor (Homo sapiens) (UniProt P04150); experiment: GR-EFC Redistribution (AID 451; calls by dose curve; also: potency is read from the fitted curve at half-maximal effect); conditions: CHO-K1 GR-EFC translocation, beta-gal luminescence, 2 h
# Outline: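 Translocation of GR-ED fusion to nuclear EA restores b-gal, read by luminescence after 1 h room-temperature detection. Engineered CHO-K1 biosensor cells, 1,000/well, exposed 2 h at 37 C to titrations up to 46 uM final.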
# [9] = target: Mitogen-activated protein kinase 10 (Mus musculus) (UniProt Q61831); experiment: JNK3 AlphaScreen Assay (AID 530; active = well fitted curve in either direction with a large enough effect, not every such curve was filed as active;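 also: kinase came from lysate of stimulated human HepG2 cells; signal reports phosphorylation of biotinylated GST-cJun 1-79 at Ser73 with 10 µM ATP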); conditions: JNK3 lysate, c-Jun phosphorylation; series mostly up to 57.1 µM
# Outline: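 qHTS titrations with 15 min compound pre-incubation before adding ATP (10 uM final). Read-out: AlphaScreen of Ser73-phosphorylated biotin-GST-cJun using HepG2 lysate JNK3 activated by IL-1β and TNFα.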
# [10] = target: 3',5'-cyclic-AMP phosphodiesterase 4B (Homo sapiens) (UniProt Q07343); experiment: qHTS Assay for Inhibitors of PDE-IV (AID 607; active = well fitted activation curve with a large enough effect in the main read-out, with a control signal flat, not every such curve was filed as active); conditions: HEK293 ACTOne CNG channel cells, membrane potential fluorescence; series mostly up to 22.9 µM
# Outline: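 ACTOne HEK293 cells carry a modified cAMP-gated CNG channel and express endogenous PDE4; plated 1000 cells/well, compounds up to 22.9 uM final. Membrane-potential dye fluorescence (ex 535/em 590) was read; parental cells received 10 uM forskolin + 100 uM RO 20-1724.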
# [11] = target: Luciferin 4-monooxygenase (Photinus pyralis) (UniProt P08659); experiment: Biochemical firefly luciferase enzyme assay for NPC (AID 624030);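 also: purified P. pyralis luciferase at 10 nM with luciferin and ATP substrate; nearly all actives have a fitted effect of over 70% in size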; conditions: purified P. pyralis luciferase, luminescence, 5 min; series mostly up to 58.6 µM
# Outline: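 Direct inhibition of firefly luciferase enzyme (10 nM final, 50 mM Tris Acetate) assessed by luminescence within 5 minutes. Percent activity scaled between DMSO and PTC124 positive control, with concentration-effect curves classified by fit quality and response.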
# [12] = qHTS profiling for inhibitors of Plasmodium falciparum proliferation (AID 504749); also: nearly all actives have a fitted effect of over 60% in size; conditions: P. falciparum in erythrocytes, SYBR Green DNA, 72 h
# Outline: (§1)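 SYBR Green fluorescence of parasite DNA, read after lysis and overnight dark incubation, measured growth over 72 h in erythrocyte culture at 0.3% parasitemia and 2.5% hematocrit. Data normalised to DMSO and 0.29 uM artemisinin, with plate-drift correction.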
# CP238 = experiment: as above; conditions: P. falciparum in erythrocytes, SYBR Green DNA, 72 h; series mostly up to 12.8 µM
# Outline: as §1
# CP262 = experiment: as above; conditions: P. falciparum in erythrocytes, SYBR Green DNA, 72 h; series mostly up to 12.8 µM
# Outline: as §1
# CP325 = experiment: as above; conditions: P. falciparum in erythrocytes, SYBR Green DNA, 72 h; series mostly up to 12.8 µM
# Outline: as §1
# ECU = experiment: as above; conditions: P. falciparum in erythrocytes, SYBR Green DNA, 72 h; series mostly up to 12.8 µM
# Outline: as §1
# FAB9 = experiment: as above; conditions: P. falciparum in erythrocytes, SYBR Green DNA, 72 h; series mostly up to 12.8 µM
# Outline: as §1
# HB3 = experiment: as above; conditions: P. falciparum in erythrocytes, SYBR Green DNA, 72 h; series mostly up to 12.8 µM
# Outline: as §1
# JCK = experiment: as above; conditions: P. falciparum in erythrocytes, SYBR Green DNA, 72 h; series mostly up to 12.8 µM
# Outline: as §1
# [13] = measured here: cell count channel max response
# [14] = measured here: lipid channel max response
# [15] = at 12.8 µM (top of the series), parasite line A
# [16] = at 12.8 µM (top of the series), parasite line B
# Sequence of Glucocorticoid receptor (Homo sapiens) (P04150 whole entry, looked up, the tested form may be a part): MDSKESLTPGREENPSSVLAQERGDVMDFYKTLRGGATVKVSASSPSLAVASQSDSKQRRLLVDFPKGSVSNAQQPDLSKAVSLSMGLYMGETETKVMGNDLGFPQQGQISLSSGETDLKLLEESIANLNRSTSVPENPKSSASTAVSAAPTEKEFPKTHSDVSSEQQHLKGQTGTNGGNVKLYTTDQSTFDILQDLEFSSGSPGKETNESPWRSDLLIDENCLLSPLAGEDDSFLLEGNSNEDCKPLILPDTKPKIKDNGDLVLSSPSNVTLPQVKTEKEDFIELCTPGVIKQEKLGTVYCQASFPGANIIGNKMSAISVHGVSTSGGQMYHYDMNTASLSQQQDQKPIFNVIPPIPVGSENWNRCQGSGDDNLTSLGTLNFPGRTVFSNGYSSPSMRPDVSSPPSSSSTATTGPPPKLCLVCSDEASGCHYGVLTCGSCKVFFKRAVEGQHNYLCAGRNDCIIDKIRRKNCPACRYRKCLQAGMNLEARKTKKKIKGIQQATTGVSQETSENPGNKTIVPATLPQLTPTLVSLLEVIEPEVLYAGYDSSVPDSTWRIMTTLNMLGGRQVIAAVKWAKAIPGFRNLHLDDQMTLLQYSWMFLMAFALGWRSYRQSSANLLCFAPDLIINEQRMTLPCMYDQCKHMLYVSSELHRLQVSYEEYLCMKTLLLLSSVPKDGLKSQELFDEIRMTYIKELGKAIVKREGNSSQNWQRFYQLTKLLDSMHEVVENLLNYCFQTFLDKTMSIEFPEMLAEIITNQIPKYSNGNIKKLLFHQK
# Sequence of Ubiquitin carboxyl-terminal hydrolase 1 (Homo sapiens) (O94782 whole entry, looked up): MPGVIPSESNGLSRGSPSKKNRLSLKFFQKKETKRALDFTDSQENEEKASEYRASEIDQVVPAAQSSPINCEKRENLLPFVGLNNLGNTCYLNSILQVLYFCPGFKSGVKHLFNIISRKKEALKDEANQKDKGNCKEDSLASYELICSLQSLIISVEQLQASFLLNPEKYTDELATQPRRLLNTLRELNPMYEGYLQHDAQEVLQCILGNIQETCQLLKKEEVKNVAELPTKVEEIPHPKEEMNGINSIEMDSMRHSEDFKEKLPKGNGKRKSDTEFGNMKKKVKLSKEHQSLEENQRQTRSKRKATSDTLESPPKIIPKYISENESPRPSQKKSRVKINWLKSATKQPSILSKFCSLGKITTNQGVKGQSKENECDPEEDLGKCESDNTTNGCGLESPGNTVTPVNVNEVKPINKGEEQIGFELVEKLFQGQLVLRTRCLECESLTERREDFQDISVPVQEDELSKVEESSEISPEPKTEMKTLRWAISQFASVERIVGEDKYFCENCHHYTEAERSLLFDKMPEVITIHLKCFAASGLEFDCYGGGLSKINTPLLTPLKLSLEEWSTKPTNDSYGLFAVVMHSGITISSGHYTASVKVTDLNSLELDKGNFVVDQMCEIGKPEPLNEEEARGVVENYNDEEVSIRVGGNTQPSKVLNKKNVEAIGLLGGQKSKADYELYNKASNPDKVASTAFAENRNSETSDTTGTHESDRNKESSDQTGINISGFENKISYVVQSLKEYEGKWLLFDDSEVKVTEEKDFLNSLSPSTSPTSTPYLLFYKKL
# Sequence of Luciferin 4-monooxygenase (Photinus pyralis) (P08659 whole entry, looked up): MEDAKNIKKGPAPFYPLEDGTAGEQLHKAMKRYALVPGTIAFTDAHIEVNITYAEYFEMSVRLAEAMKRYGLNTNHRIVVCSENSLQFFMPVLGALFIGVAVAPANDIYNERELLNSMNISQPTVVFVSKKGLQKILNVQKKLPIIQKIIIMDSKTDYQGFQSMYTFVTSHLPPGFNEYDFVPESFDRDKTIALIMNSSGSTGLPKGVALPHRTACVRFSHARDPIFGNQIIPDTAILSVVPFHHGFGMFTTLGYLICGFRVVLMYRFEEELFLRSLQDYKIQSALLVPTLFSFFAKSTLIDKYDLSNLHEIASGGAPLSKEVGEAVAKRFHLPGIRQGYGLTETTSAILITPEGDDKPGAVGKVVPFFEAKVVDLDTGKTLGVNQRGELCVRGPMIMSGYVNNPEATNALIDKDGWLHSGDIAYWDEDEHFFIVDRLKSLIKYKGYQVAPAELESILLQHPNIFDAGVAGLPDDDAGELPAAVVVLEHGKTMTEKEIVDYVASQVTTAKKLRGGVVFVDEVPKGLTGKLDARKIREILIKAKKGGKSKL
# Sequence of Cytochrome P450 1A2 (Homo sapiens) (P05177 whole entry, looked up): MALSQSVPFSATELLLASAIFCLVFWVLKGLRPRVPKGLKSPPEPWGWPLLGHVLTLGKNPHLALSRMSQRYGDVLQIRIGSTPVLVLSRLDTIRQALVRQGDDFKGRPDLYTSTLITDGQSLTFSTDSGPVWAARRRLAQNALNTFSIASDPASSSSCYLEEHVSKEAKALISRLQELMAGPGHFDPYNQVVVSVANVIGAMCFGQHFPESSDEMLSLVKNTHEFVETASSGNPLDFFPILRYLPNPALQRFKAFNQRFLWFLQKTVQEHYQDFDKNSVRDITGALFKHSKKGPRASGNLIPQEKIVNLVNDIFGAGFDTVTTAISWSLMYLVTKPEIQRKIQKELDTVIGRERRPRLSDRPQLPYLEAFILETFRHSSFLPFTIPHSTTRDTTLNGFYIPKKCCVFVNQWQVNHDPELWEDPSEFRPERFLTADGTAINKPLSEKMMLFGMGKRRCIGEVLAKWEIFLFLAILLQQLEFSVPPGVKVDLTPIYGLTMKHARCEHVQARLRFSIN
# Sequence of 3',5'-cyclic-AMP phosphodiesterase 4B (Homo sapiens) (Q07343 whole entry, looked up): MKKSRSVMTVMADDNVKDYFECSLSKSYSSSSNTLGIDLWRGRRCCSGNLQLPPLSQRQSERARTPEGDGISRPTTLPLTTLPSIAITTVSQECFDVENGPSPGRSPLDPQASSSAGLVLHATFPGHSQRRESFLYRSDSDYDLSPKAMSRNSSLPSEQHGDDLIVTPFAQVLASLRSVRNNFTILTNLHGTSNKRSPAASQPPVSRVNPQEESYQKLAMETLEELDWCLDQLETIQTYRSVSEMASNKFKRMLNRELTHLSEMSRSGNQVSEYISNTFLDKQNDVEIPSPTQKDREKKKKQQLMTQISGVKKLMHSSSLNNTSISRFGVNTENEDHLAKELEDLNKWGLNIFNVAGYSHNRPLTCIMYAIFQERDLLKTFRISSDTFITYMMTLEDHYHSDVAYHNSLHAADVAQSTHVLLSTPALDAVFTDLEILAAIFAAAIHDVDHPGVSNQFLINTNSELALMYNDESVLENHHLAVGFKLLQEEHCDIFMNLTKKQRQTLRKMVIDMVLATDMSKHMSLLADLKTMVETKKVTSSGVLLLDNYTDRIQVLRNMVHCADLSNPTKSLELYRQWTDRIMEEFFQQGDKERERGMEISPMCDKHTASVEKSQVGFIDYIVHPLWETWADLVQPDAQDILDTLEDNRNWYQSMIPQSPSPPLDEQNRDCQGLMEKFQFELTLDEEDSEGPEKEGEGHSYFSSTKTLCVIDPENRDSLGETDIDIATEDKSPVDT
structure (smiles),measurement,setting,value
CC(=O)Oc1c(C)c(C)c2c(c1C)CCC(C)(CCCC(C)CCCC(C)CCCC(C)C)O2 (centres undefined),"activity change, negative = inhibition",[1]; at 57.5 µM (top of the series),7.46% (inactive) and -0.674% (inactive)
same,max response,[1]; [13],1.52% and -6.76%
same,max response,[1]; [14],12.6% and -6.49%
same,Potency,[2],inactive
CCN1C(=O)N[C@@H](c2ccccc2)C1=O,"activity change, negative = inhibition",[3],-1.74% [at 17.2 µM] (inactive)
same,Potency,[4],inactive
same,"activity change, negative = inhibition",[5],1.96% [at 17.2 µM] (inactive)
same,"activity, negative = inhibition",[6],-21.2% [at 17.2 µM] (inactive)
same,Potency,[7],> 20.6 µM (inactive)
same,Potency,[8],> 20.6 µM (inactive)
same,Potency,[9],inactive
same,Potency,[10],inactive
same,"activity change, negative = inhibition",[1]; at 25.7 µM (top of the series),-2.13% (inactive)
same,max response,[1]; [13],-10.1%
same,max response,[1]; [14],-9.51%
same,Potency,[2],inactive
same,outcome,[11],inactive
same,"activity, negative = inhibition",[12]; [15],-3.65% (inactive)
same,"activity, negative = inhibition",[12]; [16],13.5% (inactive)
same,Potency,CP238,inactive
same,Potency,CP262,inactive
same,Potency,CP325,inactive
same,Potency,ECU,inactive
same,Potency,FAB9,inactive
same,Potency,HB3,inactive
same,Potency,JCK,inactive
C[C@@H](C(=O)O)c1ccc(C(=O)c2cccs2)cc1,"activity change, negative = inhibition",[3],4.04% [at 17.2 µM] (inactive)
same,Potency,[4],inactive
same,"activity change, negative = inhibition",[5],-1.88% [at 17.2 µM] (inactive)
same,"activity, negative = inhibition",[6],1.29% [at 17.2 µM] (inactive)
same,Potency,[7],> 20.6 µM (inactive)
same,Potency,[8],> 20.6 µM (inactive)
same,Potency,[9],inactive
same,Potency,[10],inactive
same,"activity change, negative = inhibition",[1]; at 25.7 µM (top of the series),0.809% (inactive)
same,max response,[1]; [13],-2.83%
same,max response,[1]; [14],-2.07%
same,Potency,[2],inactive
same,outcome,[11],inactive
same,"activity, negative = inhibition",[12]; [15],0.517% (inactive)
same,"activity, negative = inhibition",[12]; [16],11.1% (inactive)
same,Potency,CP238,inactive
same,Potency,CP262,inactive
same,Potency,CP325,inactive
same,Potency,ECU,inactive
same,Potency,FAB9,inactive
same,Potency,HB3,inactive
same,Potency,JCK,inactive
CC1(C)S[C@@H]2[C@H](NC(=O)[C@H](C(=O)O)c3ccsc3)C(=O)N2[C@H]1C(=O)O,"activity change, negative = inhibition",[3],-4.81% [at 17.2 µM] (inactive) and 2.77% [at 17.2 µM] (inactive)
same,Potency,[4],inactive
same,"activity change, negative = inhibition",[5],-7.87% [at 17.2 µM] (inactive) and 25.2% [at 17.2 µM] (inactive)
same,"activity, negative = inhibition",[6],6.96% [at 17.2 µM] (inactive) and -0.401% [at 17.2 µM] (inactive)
same,Potency,[8],> 20.6 µM (inactive)
same,Potency,[9],inactive
same,Potency,[10],inactive
same,"activity change, negative = inhibition",[1]; at 25.7 µM (top of the series),1.08% (inactive)
same,max response,[1]; [13],-10.5%
same,max response,[1]; [14],-8.09%
same,Potency,[2],inactive
same,outcome,[11],inactive
same,"activity, negative = inhibition","[12]; at 28.7 µM (top of the series), parasite line A",-4.85% (inactive)
same,"activity, negative = inhibition","[12]; at 28.7 µM (top of the series), parasite line B",17.9% (inactive)
same,Potency,CP238,inactive
same,Potency,CP262,inactive
same,Potency,CP325,inactive
same,Potency,ECU,inactive
same,Potency,FAB9,inactive
same,Potency,HB3,inactive
same,Potency,JCK,inactive
